Plk1 PBD FP = Plk1 (human) PBD binding inhibition; P53350; Plk1 PBD phosphopeptide binding, fluorescence polarization; inhibition, %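 (tested at about 20 µM)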; actives 0.13% (n = 97,000); AID 693; in the data active = inhibition above about 34%, passing the limit was not always enough
sEH inhibitor = soluble epoxide hydrolase (human) inhibition; P34913; recombinant human sEH enzymatic activity assay; inhibition, % at 2 µM; actives 0.34% (n = 91,000); in the data active = inhibition above about 80%
PLK1 inh = PLK1 (human) kinase inhibition | inhibition, % at 10 µM | P53350 | AID 619 | recombinant PLK1 kinase, TR-FRET peptide phosphorylation | actives 0.53% (n = 97,000);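 active = inhibition of 50% or more in the single-concentration screen; inactive = inhibition below 50%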;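 note: 0% = DMSO max control and 100% = H-89 dihydrochloride min control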
PTK2B oligo ant = antagonists of human Pyk2 oligomerization; Q14289; Q293 cells, Pyk2 FERM NanoBiT luminescence; active compounds read low; z-score (the deposit names both 25 µM and 10 µM); actives 0.83% (n = 99,000); AID 1347419;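 active = Z-score of -3 or lower, scaled per plate to the spread of control and sample wells; inactive = z-score above -3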;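 note: negative z-score means lost luminescence so less FERM oligomerization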
Target sequence (Q14289 whole entry, looked up): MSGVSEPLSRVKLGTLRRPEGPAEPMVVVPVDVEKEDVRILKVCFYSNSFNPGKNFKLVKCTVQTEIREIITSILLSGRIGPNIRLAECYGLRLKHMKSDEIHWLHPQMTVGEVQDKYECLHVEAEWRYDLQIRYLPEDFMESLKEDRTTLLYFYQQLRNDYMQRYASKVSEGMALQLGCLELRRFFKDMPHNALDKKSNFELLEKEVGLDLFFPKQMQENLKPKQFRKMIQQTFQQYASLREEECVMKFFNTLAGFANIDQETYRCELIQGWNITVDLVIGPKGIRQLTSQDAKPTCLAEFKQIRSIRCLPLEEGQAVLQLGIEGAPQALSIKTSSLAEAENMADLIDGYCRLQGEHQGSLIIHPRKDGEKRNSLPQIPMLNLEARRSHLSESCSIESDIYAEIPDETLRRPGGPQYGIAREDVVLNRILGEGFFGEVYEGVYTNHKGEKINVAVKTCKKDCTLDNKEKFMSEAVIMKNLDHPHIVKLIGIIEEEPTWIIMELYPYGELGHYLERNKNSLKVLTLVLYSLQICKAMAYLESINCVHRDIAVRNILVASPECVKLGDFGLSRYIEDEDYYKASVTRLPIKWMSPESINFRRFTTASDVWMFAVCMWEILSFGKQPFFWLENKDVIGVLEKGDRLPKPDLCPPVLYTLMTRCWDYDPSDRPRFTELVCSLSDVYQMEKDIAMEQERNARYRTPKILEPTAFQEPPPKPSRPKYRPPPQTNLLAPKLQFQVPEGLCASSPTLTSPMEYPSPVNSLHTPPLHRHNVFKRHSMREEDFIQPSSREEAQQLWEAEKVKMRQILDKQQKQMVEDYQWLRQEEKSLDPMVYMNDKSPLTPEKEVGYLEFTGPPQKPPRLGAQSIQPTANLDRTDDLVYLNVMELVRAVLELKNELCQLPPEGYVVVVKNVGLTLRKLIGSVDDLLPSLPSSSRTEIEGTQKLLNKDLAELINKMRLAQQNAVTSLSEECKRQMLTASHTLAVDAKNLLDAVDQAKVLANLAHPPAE
sEH activator = increases human soluble epoxide hydrolase activity. actives 0.04% (n = 91,000). AID 717. purified human sEH enzymatic activity, activator screen. activation, % at 2 µM; in the data active = activation above about 37%
Active calls of the source: *. An excerpt weighted towards active compounds, which were near 1.6% of everything screened.

What do the screens show for `CC1(C)Cc2c(C#N)c(N3CCCC3)nc(-c3ccco3)c2CO1`?
Plk1 PBD FP: -21.1; PLK1 inh: 51.0*

How did COc1ccc(C(c2nnnn2Cc2ccc(F)cc2)N2CCN(c3ccccc3)CC2)cc1 (stereo unspecified) do in these assays?
Plk1 PBD FP: -7.6; sEH inhibitor: 14.4; PLK1 inh: -12.7; PTK2B oligo ant: -3.39*; sEH activator: -14.8

How did O=C(COC(=O)c1n[nH]c2ccccc12)NC(=O)NC1CCCCC1 do in these assays?
Plk1 PBD FP: 2.4; PLK1 inh: 3.8; PTK2B oligo ant: -2.22

Results for Cc1ccc(NC(=O)C2=C(O)c3ccccc3N(C)S2(=O)=O)cc1 ?
Plk1 PBD FP: 12.8; PLK1 inh: -18.1; PTK2B oligo ant: 0.29

Results for CCOC(=O)c1oc2ccc(Br)cc2c1NC(=O)CN1CCN(C)CC1 ?
Plk1 PBD FP: -13.2; sEH inhibitor: -8.0; PLK1 inh: -9.5; PTK2B oligo ant: 0.93; sEH activator: 7.6

What do the screens show for `CCOc1ccc(-c2nc(S(=O)(=O)c3ccccc3)c(NCc3cccnc3)o2)cc1`?
Plk1 PBD FP: -19.2; sEH inhibitor: 4.3; PLK1 inh: -5.4; PTK2B oligo ant: -3.32*; sEH activator: -9.4

Results for CCOC(=O)C1CCCN(C/C(O)=C(\C#N)c2nc(-c3ccccc3)cs2)C1 (stereo unspecified) ?
Plk1 PBD FP: -29.5; sEH inhibitor: 3.0; PLK1 inh: -7.0; PTK2B oligo ant: -0.34; sEH activator: -2.0

What do the screens show for `c1ccc(CN2CCN(C3=Nc4cccc5cccc3c45)CC2)cc1`?
Plk1 PBD FP: -33.1; sEH inhibitor: 7.2; PLK1 inh: -4.7; PTK2B oligo ant: 0.4; sEH activator: -4.7

What do the screens show for `CCOC(=O)c1ccccc1NC(=O)COc1cc(=O)n(CC)c2ccccc12`?
Plk1 PBD FP: -5.2; sEH inhibitor: -0.8; PLK1 inh: -12.8; PTK2B oligo ant: -4.16*; sEH activator: 0.1

How did COCCn1c(CN2CC(C)CC(C)C2)nc2c1c(=O)n(C)c(=O)n2C (stereo unspecified) do in these assays?
Plk1 PBD FP: 5.7; PLK1 inh: 67.7*

How did CCc1ccccc1NC(=O)Cn1nc(C(F)(F)F)cc1C1CC1 do in these assays?
Plk1 PBD FP: -14.0; sEH inhibitor: 3.2; PLK1 inh: 0.0; PTK2B oligo ant: -0.43; sEH activator: -2.5

What do the screens show for `c1cncc(-c2nc(NCC3COc4ccccc4O3)c3ccccc3n2)c1` (stereo unspecified)?
Plk1 PBD FP: -1.6; sEH inhibitor: 3.8; PLK1 inh: -0.3; PTK2B oligo ant: -3.8*; sEH activator: -5.6

Results for COC(=O)Nc1ccc(=O)n(Cc2c(Cl)cccc2Cl)c1 ?
Plk1 PBD FP: -0.5; sEH inhibitor: -1.5; PLK1 inh: -7.1; PTK2B oligo ant: 1.12; sEH activator: 4.4

How did Cc1ccc(N(C)C(=O)N2CCN(S(=O)(=O)c3ccc4ccccc4c3)CC2)cc1 do in these assays?
Plk1 PBD FP: 0.5; sEH inhibitor: 13.1; PLK1 inh: 5.7; PTK2B oligo ant: -1.8; sEH activator: -15.1

How did C/C(=N\Nc1cc(Cl)nc(C)n1)c1ccc(C)cc1 do in these assays?
Plk1 PBD FP: -14.1; sEH inhibitor: -47.9; PLK1 inh: -10.5; PTK2B oligo ant: 1.07; sEH activator: 52.1*

Results for COc1cccc(-c2nnc3sc(-c4ccccc4)nn23)c1 ?
PTK2B oligo ant: -0.14

Results for Cc1cc(N2CCCC(C(=O)Nc3ccc4c(c3)CCC4)C2)n2ncnc2n1 (stereo unspecified) ?
Plk1 PBD FP: -21.6; sEH inhibitor: 81.6*; PLK1 inh: -2.2; PTK2B oligo ant: -0.46; sEH activator: -81.5

Results for COC(=O)CN1C(c2ccccc2)=Nc2ccc(Cl)cc2C1c1ccccc1 (stereo unspecified) ?
Plk1 PBD FP: 16.4; sEH inhibitor: -12.7; PLK1 inh: -9.0; PTK2B oligo ant: -3.05*; sEH activator: 11.0

How did O=C1Nc2ccccc2C12OCC1(CO2)COC2(OC1)C(=O)Nc1ccccc12 (stereo unspecified) do in these assays?
Plk1 PBD FP: 4.9; sEH inhibitor: 0.4; PLK1 inh: 0.7; PTK2B oligo ant: -2.81; sEH activator: 0.6

Results for CS(=O)(=O)N(Cc1ccc(C(=O)NCCSCc2ccco2)cc1)c1ccccc1 ?
Plk1 PBD FP: 15.6; sEH inhibitor: 80.6*; PLK1 inh: 2.3; PTK2B oligo ant: 1.53; sEH activator: -80.8

From PubChem BioAssay
